# Compound activity deposited in PubChem BioAssay by National Center for Advancing Translational Sciences (NCATS).
# Rows were chosen to be rich in hits. Some 21% of all compounds tested hit in one or more screens of this group.
# Shiga inhibitor – inhibitors of Shiga toxin in Vero cells | 290,000 tested, 9.2% active | inhibition, % at 38.7 µM | Vero cells, Shiga toxin protein synthesis inhibition reporter; in the data active = inhibition mostly above about 28%, no sharp cut-off; inactive = mostly below about 43%; also: 0% is about no effect
# Pf growth 96h – inhibits malaria parasite growth, 96 h. P. falciparum luciferase reporter growth, 96 h. Potency, µM (top dose mostly 28.7 µM), inactives show top-dose activity change, negative = inhibition, actives largely listed as inhibitors. 320,000 tested, 6.9% active; active = well fitted inhibition curve with a large enough effect; inconclusive = small, poorly fitted or top-dose-only effect, or another doubt; inactive = no such curve, though single readings can be large or run the other way; also: potency is read from the fitted curve at half-maximal effect; % is scaled to controls: 0 for no effect and ±100 for the full control effect
#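 Cell-based qHTS: luciferase-tagged P. falciparum in erythrocytes (2% hematocrit, 0.05% parasitemia final) incubated with compounds for 96 hours, 37 C, 5% CO2; luciferase detection reagent then added and luminescence measured.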
# CHX counter – counter-screen hit for Shiga toxin inhibitors, cycloheximide; cell reporter, cycloheximide protein synthesis inhibition counterscreen; max response, %; 300,000 tested, 12% active; AID 2314; in the data active = max response mostly above about 13%, no sharp cut-off; inactive = mostly below about 14%; also: read at 38.3 µM for the half of the compounds with a filed dose; 0% is about no effect
# NS1 inh – blocks influenza NS1 protein function; Potency, µM (series often up to 46.1 µM), for inactives: top-dose activity, positive = more growth; 270,000 tested, 0.4% active; also: potency is read from the fitted curve at half-maximal effect; actives are rising curves; nearly all actives have a fitted effect of over 50% in size
#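 In this qHTS, NS1 from influenza A is expressed in budding yeast, where it slows growth. Cells are switched from glucose to 2% galactose medium (pH 6.0, -URA), treated with compound, and growth recovery is read at OD600.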
# SARS PLP yeast – blocks SARS-CoV papain-like protease in a yeast assay; S. cerevisiae expressing SARS-CoV PLpro, growth rescue; Potency, µM (doses to about 32.9 µM), for the others: top-dose activity, positive = growth rescue, hits mostly activators; 330,000 tested, 0.19% active; AID 485353; also: potency is read from the fitted curve at half-maximal effect; 0% is about no effect; nearly all actives have a fitted effect of over 55% in size
# Pf growth 48h – inhibits P. falciparum growth in the first generation, 48 h. 310,000 tested, 5.9% active. P. falciparum luciferase growth in erythrocytes, 48 h. Potency, µM (top dose mostly 28.7 µM), inactives show at the highest dose activity change, negative = inhibition, actives largely listed as inhibitors. AID 504832; active = well fitted inhibition curve with a large enough effect; inconclusive = small, poorly fitted or top-dose-only effect, or another doubt; inactive = no such curve, though single readings can be large or run the other way; also: potency is read from the fitted curve at half-maximal effect; % is scaled to controls: 0 for no effect and ±100 for the full control effect
#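 Read-out is firefly luciferase luminescence from an integrated reporter in P. falciparum, so falling signal marks reduced parasite growth. Infected erythrocytes were at 2% hematocrit and 0.1% parasitemia (final) in Albumax-supplemented RPMI 1640.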
# Active calls of the source: *; ? = inconclusive; . = no result given; [ ] = another dose, or the depositor's remark. Unless noted, calls follow the shape of the full dose curve.
SMILES,Shiga inhibitor,Pf growth 96h,CHX counter,NS1 inh,SARS PLP yeast,Pf growth 48h
Cc1ccc(NC(=O)CCCC2CCCCC2)c(O)c1,109*,-70%,34*,2%,-1%,-4%
COc1ncnc2c1oc1nc(CC(C)C)c3c(c12)CC(C)(C)OC3,-14,?,-2,5%,1%,2.1µM*
Cc1cc(C)c(Cc2c(C)nc3c(C(=O)NCc4ccco4)cnn3c2C)c(C)c1,3,12µM*,-2,12%,-17%,.
CCCSc1ccc([C@@H]2[C@H]3C(=O)N(CC)C(=O)[C@H]3[C@]3(C(=O)OC)CCCN23)cc1OC,.,?,.,.,6%,?
O=[N+]([O-])c1ccc(N2CCN(C(=S)NCc3ccc(Cl)cc3)CC2)cc1,0,2%,0,?,-1%,?
Cc1ccc(NC(=S)NC2CC3CCC(C2)N3Cc2ccco2)cc1C (stereo not given),-7,12µM*,-1,-3%,3%,?
O=C(NCc1ccc(Cl)cc1)N1CCN(S(=O)(=O)c2ccccc2)CC1,-10,11%,-4,-7%,-1%,-39%
CC(=O)Oc1ccccc1C(=O)Oc1ccc(/C=N/n2cnnc2)cc1,15,8.3µM*,2,-20%,4%,12%
CC(=O)Nc1cc(C(=O)OCC(=O)c2ccc(Cl)cc2Cl)ccc1C,3,28%,1,5%,0%,13%
O=C(c1ccccc1)c1ccc(OC(=O)N2CCOCC2)cc1,43,?,36*,-20%,1%,21%
COc1cc(NS(=O)(=O)c2c(C)[nH]c(C)c2C(=O)N2CCCCC2)cc(OC)c1OC,2,8%,9,1%,-2%,?
CCN(CC)C(=O)C1CCCN(C(=O)CCn2nnnc2CN2CCOCC2)C1 (stereo not given),-12,9%,-3,9%,2%,4%
COC(=O)c1ccc2c(c1)C(C)(C)C(/C=C/c1ccccc1O)=[N+]2C,-26,?,-13,8%,-24%,?
COc1ccc(NC(=O)c2cc(S(=O)(=O)NCC3COc4ccccc4O3)ccc2F)cc1 (stereo not given),-4,44%,-2,-3%,10%,-17%
Cc1ccc(NC2CCCN(C(=O)c3ccoc3)C2)cc1C (stereo not given),22,10µM*,6,0%,0%,0%
CCCCN(C(=O)Cc1ccc2c(c1)OCCO2)c1c(N)n(CCC)c(=O)[nH]c1=O,.,?,.,.,3%,-22%
CC(=O)Nc1ccc(/C=C/c2noc(-c3ccccc3O)n2)cc1,54*,109%,21,-4%,-1%,91%
CCNC(=S)NN=C1c2ccccc2-c2ccccc21,4,4.7µM*,2,.,1%,-19%
Cn1c(C(=O)OCC(=O)NCc2ccco2)cc2sccc21,27,?,10,1%,3%,28%
Cc1c(C)n(Cc2ccc(F)cc2)c2ccc(C(=O)NCCN3CCOCC3)cc12,-8,-2%,-2,5%,-3%,-14%
Cc1ccc(NC2CCCN(C(=O)c3ccc(C)c(N4CCNC4=O)c3)C2)cc1C (stereo not given),20,80%,9.9*,9%,0%,-27%
C=C(C)Cc1c(C)c(C#N)c2nc3ccccc3n2c1N1CCCCC1,-16,?,-2,-2%,5%,.
O=C(Oc1c(Cl)cc(Cl)c2cccnc12)N1CCCCC1,13,5.2µM*,16,-21%,-2%,-12%
NC(=S)N/N=C/c1ccc(-c2cccc([N+](=O)[O-])c2)o1,34,?,14*,-1%,14%,?
CCOC(=O)c1cnc2sc3c(n2c1=O)CCCC3,92*,?,43*,-59%,7%,?
SMILES,Shiga inhibitor,Pf growth 96h,CHX counter,NS1 inh,SARS PLP yeast,Pf growth 48h
CN(C)S(=O)(=O)N1CCc2ccccc21,-6,.,-3,-8%,0%,-1%
O=C(O)c1cc2c(ccc3ccccc32)o1,5,-1%,14,-120%,-3%,?
CC(NC(=O)NC(=O)c1cccc(Cl)c1)c1ccccc1 (stereo not given),5,2%,8,9%,8%,?
COc1ccc(-n2c(SCc3ccc([N+](=O)[O-])cc3)nnc2-c2ccccc2)cc1,-6,?,3,20%,5%,?
CCCCN(CCO)CCCC,.,38%,.,.,-21%,37%
O=C(CSc1nc2ccccc2[nH]1)N1c2ccccc2Sc2ccccc21,-6,89%,11,-15%,-46%,?
Cc1cccc(-n2c(SCc3cc(=O)n4ccsc4n3)nc3ccccc32)c1,23,4.1µM*,20*,13%,-19%,2.9µM*
